Measured values taken from PubChem BioAssay AID1345085 (National Center for Advancing Translational Sciences (NCATS), 2018).
Records with an inconclusive call do not appear. Activity calls are given as the source filed them. Calls follow the shape of the dose curve; as a rule, active = well fitted cell-killing curve with a large enough effect; inconclusive = small, poorly fitted or top-dose-only effect, or effect the other way; inactive = no such curve, though single readings can be large or run the other way.

Test system: SW626
Assay: Confirmatory qHTS for gynecologic anti-cancer compounds from libraries of approved drugs and bioactive compounds; also: nearly all actives have a fitted effect of over 55% in size
Settings: gynecologic cancer cell panel viability, ATPlite luminescence, 48 h; series mostly up to 57.6 µM
In short: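 IC50 values derive from an ATPlite ATP-content luminescence assay following 48 h treatment at 37 C. Each compound ran as an 11-concentration, threefold series (57.5 uM to 0.977 nM); HEK 293T served as control line for selectivity index.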
Potency is read from the fitted curve at half-maximal effect.

Row | SMILES | Potency
1 | CC1=C(CO)C(=O)O[C@@H]([C@@H](C)[C@H]2CC[C@H]3[C@@H]4C[C@H]5O[C@]56[C@@H](O)C=CC(=O)[C@]6(C)[C@H]4CC[C@]23C)C1 | 5.3 µM (active)
2 | CCN(CC)CCCC(C)Nc1c2ccc(Cl)cc2nc2ccc(OC)cc12 (stereo not drawn) | 27.3 µM (active)
3 | O=C(CCCCCCNC(=O)c1cnc(N(c2ccccc2)c2ccccc2)nc1)NO | 7.69 µM (active)
4 | N=C(N)c1ccc(OCCCCCOc2ccc(C(=N)N)cc2)cc1 | inactive
5 | O=C1c2c(O)ccc(O)c2C(=O)c2c(NCCNCCO)ccc(NCCNCCO)c21 | 6.85 µM (active)
6 | Cc1cnc(Nc2ccc(OCCN3CCCC3)cc2)nc1Nc1cccc(S(=O)(=O)NC(C)(C)C)c1 | 19.3 µM (active)
7 | NC(=O)Nc1cc(-c2cccc(F)c2)sc1C(=O)NC1CCCNC1 (stereo not drawn) | 0.306 µM (active)
8 | CCC1C(=O)N(C)c2cnc(Nc3ccc(C(=O)NC4CCN(C)CC4)cc3OC)nc2N1C1CCCC1 (stereo not drawn) | 2.43 µM (active)
9 | CCN(CC)CCOc1ccc(/C(=C(\Cl)c2ccccc2)c2ccccc2)cc1 | 89.1 µM (active)
10 | CCCc1nn(C)c2c(=O)[nH]c(-c3cc(S(=O)(=O)N4CCN(C)CC4)ccc3OCC)nc12 | inactive
11 | NC(=O)c1cccc2cn(-c3ccc([C@@H]4CCCNC4)cc3)nc12 | inactive
12 | Cc1cc(Nc2nc(N[C@@H](C)c3ccc(F)cc3)c(C#N)cc2F)n[nH]1 | 5.44 µM (active)
13 | Cc1c(C)n(Cc2ccc(-c3ccccc3C(=O)O)cc2)c2ccc(C(=O)N[C@@H](C)c3ccc([N+](=O)[O-])cc3)cc12 | inactive
